The full list was thinned out, with hits kept by preference.
BL2 CD40 inh: CD40 pathway inhibition in BL2 cells | 83,000 compounds, 0.94% hits | inhibition, % at 10 µM | BL2 NF-kB luciferase reporter, CD40L-induced, 4 h;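 active = mean inhibition of at least 50% with a set share of replicates also reaching that level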;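 note: 0% = neutral control wells and 100% = IKK inhibitor VII at 50 µM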
Numbers without * were called inactive; [ ] = dose if it differs, or a comment.

SMILES | BL2 CD40 inh
CO[C@@H]1CN(C)C(=O)c2cc(NS(=O)(=O)c3ccc(Cl)cc3)ccc2OC[C@@H](C)N(C(=O)NC(C)C)C[C@@H]1C | -4.2[25 µM]
CCC(=O)N1C[C@@H]2[C@H](c3ccccc31)[C@H](CO)N2CC1CCCC1 | 8.1[25 µM]
CCc1cc2c(COC(=O)c3cc(S(=O)(=O)N4CCOCC4)ccc3F)cc(=O)oc2cc1O | 50.9*
CN1C(=O)c2cc(NC(=O)C3CCCC3)ccc2OC[C@@H]2O[C@@H](CC(=O)NCc3ccccc3F)CC[C@@H]21 | 8.0
C[C@H]1CN(C)C(=O)c2cc(N)ccc2O[C@H]1CN(C)C(=O)OC(C)(C)C | 6.6
C[C@@H]1CN([C@H](C)CO)C(=O)c2c(c3ccccc3n2C)-c2ccccc2CO[C@@H]1CN(C)C(=O)c1cc(Cl)cc(Cl)c1 | 59.9*[25 µM]
C[C@H]1CN([C@@H](C)CO)C(=O)c2c(c3ccccc3n2C)-c2ccccc2CO[C@H]1CN(C)C(=O)c1cc(Cl)cc(Cl)c1 | 43.6[25 µM]
O=C(C1CCOCC1)N1[C@H](CO)[C@@H](c2ccccc2)C12CN(Cc1cccc(Cl)c1)C2 | -6.4[25 µM]
Cc1noc(C)c1NC(=O)N[C@H]1CC[C@H](CCNC(=O)C2CCCCC2)O[C@@H]1CO | -6.4
CCNC(=O)[C@@H]1[C@@H](CO)[C@@H]2Cn3c(cccc3=O)[C@@H]2N1C(=O)CC1CC1 | 3.2[25 µM]
CC(=O)N(C)C[C@@H]1Oc2ccc(NS(C)(=O)=O)cc2C(=O)N(C)C[C@@H]1C | -0.9
CN(C[C@H]1N[C@@H](CO)[C@@H]1c1ccc(-c2cccc(F)c2)cc1)S(C)(=O)=O | -11.6[25 µM]
CCCNC(=O)N(C)C[C@@H]1Oc2cc(C#C[C@H](C)O)ccc2S(=O)(=O)N([C@@H](C)CO)C[C@@H]1C | -8.8[25 µM]
C[C@@H]1CN([C@@H](C)CO)C(=O)c2cccc(NC(=O)Nc3ccc(F)cc3)c2O[C@H]1CN(C)S(=O)(=O)c1ccc(Cl)cc1 | -8.6[25 µM]
Cn1cccc1/C=N/NC(N)=S | 4.1
COC(=O)c1ccc2c(=O)[nH]c(COC(=O)c3c(-c4ccccc4)noc3C)nc2c1 | 28.8*
O=c1oc(-c2cccnc2)nc2ccccc12 | -4.5
C[C@@H]1CN([C@H](C)CO)C(=O)c2ccccc2-c2ccccc2CO[C@@H]1CN(C)C(=O)c1cc(Cl)cc(Cl)c1 | 65.7*[25 µM]
CC12CN3CC(C)(CN(C1)C3c1ccc([N+](=O)[O-])o1)C2 (stereo unspecified) | -5.0
O=C(Nc1ccc2c(c1)OCCO2)c1ccccn1 | 77.9*
Cc1cc(Nc2nc3c(c(=O)n(C)c(=O)n3C)n2C)n(-c2ccc(Cl)cc2)n1 | -4.9
CN1c2ccc(-c3cccc(F)c3)cc2[C@@H]2[C@@H](CCN2C(=O)C2CC2)[C@H]1CO | -97.1
COc1cc2c(cc1OC)C(=O)N(C)CC2 | -3.0
N#C[C@H]1[C@H](c2ccccc2C2=CCCC2)[C@@H](CO)N1C(=O)CN1CCOCC1 | -11.7[25 µM]
COCCOC(=O)C1=C(C)NC(C)=C(C(=O)OC(C)C)C1c1cccc([N+](=O)[O-])c1 (stereo unspecified) | -25.9
SMILES | BL2 CD40 inh
C[C@H]1CN(C)C(=O)Cc2cc(N(C)C)ccc2O[C@@H]1CN(C)C | -15.7
CCCNC(=O)N1C[C@@H]2[C@H](c3ccccc31)[C@H](CO)N2C(=O)NC(C)C | 1.9[25 µM]
COc1ccccc1C(=O)Nc1nc(-c2ccc3c(c2)OCCO3)cs1 | 50.0*
Cc1ccc(S(=O)(=O)N[C@H]2C=C[C@H](CC(=O)NCc3ccc(Cl)c(Cl)c3)O[C@H]2CO)cc1 | -14.6[25 µM]
O=C(NCC[C@@H]1CC[C@@H](NC(=O)c2ccccc2F)[C@@H](CO)O1)c1cnccn1 | -5.9[25 µM]
C[C@@H]1CN([C@H](C)CO)C(=O)c2c(c3ccccc3n2C)-c2ccccc2CO[C@H]1CN(C)Cc1cccnc1 | 9.0[25 µM]
CCCC#Cc1cnc2c(c1)C(=O)N([C@H](C)CO)C[C@H](C)[C@H](CN(C)C(=O)Nc1cc(F)ccc1F)O2 | -9.9[25 µM]
C[C@@H](NC(=O)[C@@H]1[C@@H](CO)[C@@H]2Cn3c(cccc3=O)[C@@H]2N1Cc1cccnc1)c1ccccc1 | 4.4[25 µM]
O=C1CCCn2cc(nn2)COC[C@H](Cc2ccccc2)N1 | -1.8
Cc1ccccc1OCC(=O)Nc1ccc2c(c1)Cc1ccccc1-2 | 7.0
C[C@@H]1CN([C@H](C)CO)C(=O)CCCn2nncc2CO[C@@H]1CN(C)Cc1ccccc1C(=O)O | 11.4[25 µM]
CC(C)(C)[C@H](N)C(=O)N[C@H]1CCC2C3CC=C4C[C@@H](O)CC[C@]4(C)C3CC[C@@]21C (stereo partly specified) | 103.3*
CCOC(=O)c1c(-c2ccc(C)o2)csc1NC(=O)CN1CCCCC1 | 62.6*
CN1[C@@H]2c3ccc(/C=C/c4ccccc4)c(=O)n3C[C@@H]2[C@@H](CO)[C@@H]1C(=O)NC1CCC1 | -12.2
CN1C(=O)c2cc(NC(=O)Cc3cccs3)ccc2OC[C@@H]2O[C@H](CC(=O)NCC3CC3)CC[C@H]21 | -3.5
c1cc(-c2cnn3cc(-c4ccc(OCCN5CCCCC5)cc4)cnc23)ccn1 | 87.3*[25 µM]
C[C@@H](N)C(=O)N[C@H]1CCC2C3CC=C4C[C@@H](O)CC[C@]4(C)C3CC[C@@]21C (stereo partly specified) | 2.1
CCCNC(=O)N1[C@H](CO)[C@H](c2ccc(C3=CCCCC3)cc2)[C@@H]1CNC(C)C | 10.1
Nc1c(S(=O)(=O)c2ccccc2)c2nc3ccccc3nc2n1CCN1CCOCC1 | 10.3
CN1C(=O)c2cc(NC(=O)Nc3ccccc3F)ccc2OC[C@@H]2O[C@@H](CC(=O)NCCc3ccncc3)CC[C@H]21 | -9.1[25 µM]
COc1ccc(S(=O)(=O)N(C)C[C@@H]2OCCCC[C@H](C)Oc3ccc(NC(=O)Nc4ccc(F)cc4)cc3C(=O)N([C@H](C)CO)C[C@H]2C)cc1 | -3.7
CCCCCCCn1c2c(c(=N)c3ccccc31)CCC2 | 84.0*
COCC(=O)N1C[C@H]2[C@@H](c3ccccc31)[C@H](CO)N2C(=O)c1ccncc1 | -7.3[25 µM]
O=C1C=CC(=O)N1c1cccc2cccnc12 | 49.9*
CN(C)c1ccc(C(=O)c2ccccc2C(=O)O)cc1[N+](=O)[O-] | 10.7
CC(C)Cc1nnc(NC(=O)c2cc3c(s2)CCC3)s1 | -35.8
COC(=O)C1=C(C)NC(C)=C(C(=O)OCCCN2CCC(c3ccccc3)(c3ccccc3)CC2)[C@H]1c1cccc([N+](=O)[O-])c1 | 61.2*[25 µM]

Screens: PubChem BioAssay, Broad Institute
